Bioassay records (PubChem BioAssay)
Pf Dd2 inh: qHTS Primary assay for Inhibitors of Plasmodium falciparum Dd2 growth in vitro | AID 1347417, 2020 | Potency, µM (doses to about 28.9 µM), without a hit: at the highest dose activity, negative = inhibition, usual class: inhibitors | P. falciparum Dd2 growth, SYBR Green, 72 h | hit rate 4.3% among 120,000; active = well fitted inhibition curve with a large enough effect;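 also: plate controls were DMSO vehicle for no effect and reference drug for full effect; nearly all actives have a fitted effect of over 65% in size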
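Infected erythrocytes (Dd2, 0.3% parasitemia, 2.5% hematocrit final) are added to compound in RPMI-1640/Albumax II medium, grown 72 h at 37C in low oxygen, then lysed with saponin/Triton-X containing SYBR Green and read by fluorescence.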
Active calls of the source: *; i = inactive; [ ] = dose if it differs, or a comment. The full list was thinned out, with hits kept by preference. Potency is read from the fitted curve at half-maximal effect.

SMILES | Pf Dd2 inh
COc1cccc(CN2C(=O)OC3(CCN(Cc4ccncc4)CC3)C2(C)c2cccnc2)c1 (stereo not given) | -8.6%
CS(=O)(=O)c1ccc(OC[C@H]2C[C@@H](NC(=O)c3cccnc3)[C@H](O)[C@@H]2O)cc1 | i
COc1cc2c(cc1OC)C(CNC(=O)c1ccccc1Cl)N(C(=O)Nc1ccccc1F)CC2 (stereo not given) | -2.7%
O=C(CCC1CCN(S(=O)(=O)c2ccccc2F)CC1)NCCN1CCOCC1 | -14.6%
Cc1cccc(C)c1-c1nc(C(=O)NC(C)C)n2ccccc12 | 12.6µM*
COc1ccc(C(=O)N2CCC3(CC2)CCN(Cc2cccs2)c2ccccc2O3)cc1 | -19.3%
C=CCOc1ccccc1CN(CC)C(=O)C1CCN(c2ncccn2)CC1 | -15.5%
CN(C)[C@@H]1CN(C(=O)c2ccccc2Cl)C[C@H]1CO | -6.1%
COCCn1c(C)cnc1C1CCN(C(=O)c2ccc(OC)nc2)C1 (stereo not given) | 11.8%
O=C(NCc1ccc(F)cc1)c1ccc(CSc2nc3ccncc3n2Cc2ccc(F)cc2)cc1 | 11.2µM*
Cc1ccccc1NCc1nc2ccccc2n1CCOc1ccccc1 | 41.9%[5.79 µM]
CCc1ccc(C(=O)NCCn2ccn3nc(-c4ccc(F)cc4)cc3c2=O)cc1 | 3.98µM*
Fc1ccc(-c2cnc([C@@H]3COCCN3Cc3cccnc3)[nH]2)cc1 | i
COc1ccc(C(=O)NC2CCN(c3cc(-c4ccccc4)[nH]n3)C2)c(C)c1 (stereo not given) | i
COc1cccc(Nc2ccc3c(n2)C(C)(C(=O)NCCc2cnc[nH]2)CN(C)C3)c1 (stereo not given) | -1.8%[44.1 µM]
Cc1ccc(C2Cn3nnc(C(=O)Nc4ccc(Br)cc4)c3CO2)cc1 (stereo not given) | 8.4%
COc1ccc(C(=O)N2C[C@@H]3C[C@H](C2)c2ccc(NS(=O)(=O)c4ccc(NC(C)=O)cc4)c(=O)n2C3)cc1 | -15.6%
COc1cc2c(cc1OC)C(CNC(=O)c1ccc(Cl)cc1)N(C(=O)Nc1cccc(F)c1)CC2 (stereo not given) | -3.2%
Cc1ccc(CN2CCC3(CC2)Cc2ccccc2NC3=O)cc1 | 4.47µM*
CN1C(=O)CS(=O)(=O)C12CCN(C(=O)c1ccco1)CC2 | -1.2%
Cc1ccc(CNC(=O)c2ccc3c(c2)N(C)C2CCCCCN2C3=O)cc1C (stereo not given) | i
CN(C)CCN(Cc1ccco1)C(=O)c1oc2ccccc2c1NC(=O)c1ccccc1 | 11.2µM*
COCC(=O)N(C1CCOCC1)C1CCN(C(=O)Cc2cccc(OC)c2)CC1 | 13.7%
Cc1noc(-c2cn(C3CCN(C(=O)c4cccc(Br)c4)CC3)nn2)n1 | -23.2%
Cc1ccc(Cn2nc3n(c2=O)-c2cc(Cl)ccc2OC3)cc1 | 14.6%
SMILES | Pf Dd2 inh
CCOc1ccc(-n2c(C)nc3cc(C(=O)NCCC4=CCCCC4)ccc32)cc1 | -7.4%
COc1ccc(-c2noc(-c3cccn3CC(=O)Nc3cc(F)ccc3Cl)n2)cc1F | -10.5%
O=C1[C@@H]2C[C@@H](CN2C2CCC2)Oc2ccccc2N1Cc1ccc(OC(F)(F)F)cc1 | 6.31µM*
CCc1ccc(C(=O)N2CCc3[nH]nc(C(=O)NCCCc4ccccc4)c3C2)cc1 | i
CC(C)C(=O)N1CCc2c(c(-c3nncn3C(C)C)nn2C)C1 | -26.9%
O=C(c1ccc2c(c1)N(Cc1ccc(Cl)cc1)C(=O)c1ccccc1S2(=O)=O)N1CCC(Cc2ccccc2)CC1 | -5.9%
CCc1ccc(C(=O)N2CCC(Oc3ccc(C(N)=O)cn3)CC2)cc1 | 5.9%
COc1cccc(CN2CCc3c(cc(C(=O)N(C)C)n3C)C2)c1 | -15.5%
O=C(Nc1cccc(F)c1)[C@@H]1C[C@@H](c2ccc(F)cc2)N([S+](=O)([O-])c2ccccc2)C1 | -26.5%
O=C(Nc1c(C(=O)N2CCN(c3ccccc3)CC2)oc2ccccc12)c1ccccc1F | 16.8%
Cc1ccc(F)cc1-c1cccc(CCOc2cnc3c(ccn3CC(=O)O)c2)c1 | i
COc1ccccc1N1CCN(C(=O)c2ccc3c(c2)N(Cc2ccccc2)C(=O)c2ccccc2S3(=O)=O)CC1 | 7.08µM*
COc1cccc(NC(=O)[C@@H]2C[C@H](c3ccc(F)cc3)N(Cc3csc(C)n3)C2)c1 | -4.0%[44.1 µM]
CC(C)N1C(=O)C2(CCCC2)C1C(=O)N1CCN(C2CCCCC2)CC1 (stereo not given) | 10µM*
O=C(c1ccc2c(c1)OCO2)N1CCC2(CNc3ccccc3[S+](=O)([O-])N2)C1 (stereo not given) | 3.7%
CC(=O)N1C[C@H](NS(=O)(=O)c2ccc(C)c(Cl)c2)[C@@H](C2CC2)C1 | -2.4%
Cc1cnc(CCNC(=O)NC(C)C)n1C1CC1 | -16.8%
COc1ccc(CN2C[C@H]3CN(Cc4cnn(C)c4)CCN3C2=O)cc1 | 2.7%[44.1 µM]
CCC1CN(C(=O)c2ccc(NCc3cnn(CC)c3)nc2)CCN1C(C)C (stereo not given) | -6.3%
COc1cccc(CN2C(=O)OC3(CCN(Cc4ccccc4OC)CC3)C2(C)c2cccnc2)c1 (stereo not given) | 1.12µM*
CN(C)C(=O)c1nc(-c2cccc(F)c2)c2cnccn12 | i
O=C(CCC1CCCN(Cc2cnc(-c3ccccc3)s2)C1)Nc1ccccc1F (stereo not given) | 14.1µM*
Cc1ccc(CNC(=O)c2cc3sccc3n2Cc2ccc(Cl)cc2)cc1 | i
Cn1c(CN2C(=O)C3(CCOCC3)CC2c2nnnn2C(C)(C)C)nc2ccccc21 (stereo not given) | -1.8%
CCc1nnc2ccc(NC3CC3)nn12 | 1.8%
SMILES | Pf Dd2 inh
O=C(Cn1cccc1-c1nc(-c2ccc(F)cc2)no1)Nc1ccc(Cl)cc1 | 144.1%
O=C(NC1CC1)c1ccccc1OC1CN(Cc2ccc(F)c(F)c2)C1 | i
Cc1[nH]ncc1CNC(=O)C1CCN(C(=O)c2ncn3c2COC(c2ccc(F)cc2)C3)CC1 (stereo not given) | i
c1cncc(CN2CC[C@H](c3nc4ccccc4[nH]3)C2)c1 | -21.2%[44.1 µM]
Cn1cc(CN2CCCC23CCN(c2ccnc4c(C(F)(F)F)cccc24)CC3)cn1 | i
CCOC(=O)C1CCN(C(=O)c2cc(-c3ccncc3)cn2Cc2ccccc2C)CC1 | 6.31µM*
COc1ccc(CN2CC3(C2)C(=O)N(Cc2ccc(C)o2)C(=O)[C@@H]2C[C@@H](O)CN23)cc1 | -8.1%[44.1 µM]
O=C1NCCN2CC3(CCN(C(=O)NCCc4ccccc4)CC3)CC12 (stereo not given) | i
CN(Cc1ccccc1)C(=O)c1cc(-c2ccncc2)cn1C | -20.4%
COc1ccc(/C=C/C(=O)Nc2cc(-c3nc4ccccc4o3)ccc2OC)cc1 | i
COc1ccc(Cn2c(SCc3ccc(C(=O)NCc4cccs4)cc3)nc3ccncc32)cc1 | 7.94µM*
CS(=O)(=O)c1ncc(Cl)c(C(=O)Nc2c(C(=O)Nc3ccccc3)oc3ccccc23)n1 | i
O=C(c1ccc(Cl)cc1)N1CCC(N2CC3CCCN3C2=O)CC1 (stereo not given) | 12.6%
CC(=O)N1CCN([C@H]2[C@@H]3OC[C@@H](O3)[C@@H](NCc3ccc(OC(F)(F)F)cc3)[C@@H]2O)CC1 | 4.4%
